Test systems include T-47D breast; BT-549 breast; MDA-MB-435 melanoma; SW-620 colon; MCF7 breast; HCT-116 colon; HCC-2998 colon; KM12 colon.
What all share (experiment): NCI-60 one-dose screen, 48 h (100 = growth as untreated, 0 = no growth, -100 = all killed)
What all share (details): 10 µM unless noted

This is part of a sample that, as a whole, favours compounds with a hit. Of some 83,000 tested, about 20% had one in any assay.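 Cells were grown in 96-well plates and exposed to the test compound at a single concentration for 48 hours; results are reported as percent growth, with values below 10 considered active.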 Unmarked numbers belong to inactive results. Activity calls are given as the source filed them.

`Cc1cnc2nc(-c3ccc(N(C)C)cc3)cn2c1`: the growth in the assay with T-47D breast was 89.8%; in the assay on BT-549 breast, 112%; with MDA-MB-435 melanoma it was 96.3%; with SW-620 colon, 116%; with MCF7 breast, 92.1%; in the assay with HCT-116 colon, 97.2%. Moreover, the growth is 111% in the assay with HCC-2998 colon and 104% in the assay with KM12 colon.
Regarding `Cc1ccc(-c2cc(-c3ccccc3)n(-c3ccccc3)n2)cc1`, the growth in the assay on T-47D breast was 74.6%; with BT-549 breast, 101%; in the assay with MDA-MB-435 melanoma it was 89%; with SW-620 colon, 99.9%; with MCF7 breast, 97.5%; in the assay with HCT-116 colon, 29.9%. Moreover, the growth with HCC-2998 colon is 99.1%; in the assay on KM12 colon, 106%.
On to `COc1cccc(CCN2C(=O)CCC3=C2CCC3=O)c1`, for which the growth was 102% in the assay on T-47D breast; 101% in the assay with BT-549 breast; 107% in the assay with MDA-MB-435 melanoma; 119% in the assay on SW-620 colon; 103% with MCF7 breast; 97.7% in the assay on HCT-116 colon. The growth with HCC-2998 colon is 104%.
Turning to `C[C@]12CCC(=O)C=C1CCC1C2[C@@H](O)C[C@@]2(C)C1CC[C@]2(O)C(=O)COC(=O)CCC(=O)O` (stereo not given in full), the growth with T-47D breast is 114%; with BT-549 breast, 100%; with MDA-MB-435 melanoma, 96.3%; in the assay with SW-620 colon it was 113%; in the assay on MCF7 breast it was 102%; in the assay on HCT-116 colon, 106%. For the same molecule, the growth with HCC-2998 colon is 98%; in the assay on KM12 colon it was 109%.
Take `CC1CC=CCC1C1OCC(C)(C)CO1` (stereo not given): the growth with T-47D breast is 75.3%; in the assay on BT-549 breast, 99.9%; in the assay on MDA-MB-435 melanoma it was 105%; in the assay with SW-620 colon it was 102%; in the assay with MCF7 breast it was 101%; in the assay on HCT-116 colon it was 97.5%. Further, the growth in the assay with HCC-2998 colon is 113%.
Regarding `CC(=O)Nc1ccc(C(=O)COc2ccc(/C=C3\CCc4ccccc4C3=O)cc2)cc1`, the growth was 91% in the assay with T-47D breast; 97.1% in the assay with BT-549 breast; 122% with MDA-MB-435 melanoma; 113% with SW-620 colon; 122% in the assay on MCF7 breast; 106% in the assay on HCT-116 colon. Further, the growth in the assay with HCC-2998 colon is 118%.
Consider `COc1ccc2c(c1)sc1nc(-c3ccc(Br)cc3)cn12`, for which the growth in the assay with T-47D breast was 85%; with BT-549 breast, 120%; in the assay with MDA-MB-435 melanoma it was 103%; in the assay with SW-620 colon, 101%; with MCF7 breast it was 80.4%; in the assay with HCT-116 colon it was 92.4%. In addition, the values for the growth in the assay with HCC-2998 colon and in the assay on KM12 colon were 115% and 102%, respectively.
For the molecule `Cc1ccc(N/N=C(/C(=O)c2ccc(Cl)cc2)c2nc(C)cc(=O)[nH]2)cc1`, the growth in the assay with T-47D breast is 88.3%; in the assay with BT-549 breast, 118%; with MDA-MB-435 melanoma, 123%; in the assay with SW-620 colon, 93.7%; in the assay with MCF7 breast it was 91%; in the assay with HCT-116 colon, 86.9%. For the same molecule, the growth in the assay on HCC-2998 colon is 116%; in the assay with KM12 colon it was 115%.
As to `CCCn1c(N)c(C(=O)CNc2ccc(I)cc2)c(=O)[nH]c1=O`, the growth in the assay with T-47D breast was 94.9%; with BT-549 breast, 61.4%; with MDA-MB-435 melanoma it was 51.1%; in the assay with SW-620 colon it was 35.3%; in the assay on MCF7 breast, 57.1%; in the assay on HCT-116 colon, 32.3%. Besides, the growth with HCC-2998 colon is 74.2%; in the assay with KM12 colon, 43.7%.
Take `CCN(CC)CCSc1ncnc2c1cnn2-c1ccc(S(N)(=O)=O)cc1`: the growth with T-47D breast is 102%; in the assay on BT-549 breast, 100%; in the assay on MDA-MB-435 melanoma, 76.2%; in the assay on SW-620 colon, 73.5%; in the assay on MCF7 breast, 83.1%; in the assay with HCT-116 colon, 70.6%. In addition, the growth is 97.8% with HCC-2998 colon and 106% in the assay with KM12 colon.
Consider `COc1cccc(/C=N\NC(=O)c2ccncc2)c1O`, for which the growth was 28.2% in the assay with T-47D breast; 49.8% in the assay with BT-549 breast; 83% with MDA-MB-435 melanoma; 62.5% in the assay with SW-620 colon; 26.5% in the assay on MCF7 breast; 11.6% with HCT-116 colon. For the same molecule, the growth in the assay with HCC-2998 colon was 57.2%; in the assay with KM12 colon, 62.6%.
In the case of `c1ccc2nc(Cn3c[n+](Cc4ccc5ccccc5n4)c4ccccc43)ccc2c1`, the growth with T-47D breast is 10.6%; in the assay on BT-549 breast it was 8.39% (active); with MDA-MB-435 melanoma, 9.62% (active); in the assay with SW-620 colon, 45.3%; in the assay on MCF7 breast, 22.9%; in the assay with HCT-116 colon, 18.1%. Also, the growth is 32.9% with HCC-2998 colon and 21.9% with KM12 colon.
Turning to `COc1cccc(N2CCN(CC(=O)N3CCN(c4nnc(-c5ccc(Cl)cc5)c(-c5ccc(Cl)cc5)n4)CC3)CC2)c1`, the growth with T-47D breast was 27.2%; with BT-549 breast it was 88.4%; in the assay with MDA-MB-435 melanoma, 70.9%; in the assay with SW-620 colon it was 72.3%; in the assay on MCF7 breast, 41.2%; with HCT-116 colon it was 40.1%. Also, the growth in the assay on HCC-2998 colon is 80.6%; in the assay on KM12 colon, 56.5%.
Regarding `Cc1nn2c(/C=C3/C(=O)Nc4cc(Cl)ccc43)c(-c3ccccc3)nc2s1`, the growth is -63% (active) in the assay on T-47D breast; 15.4% with BT-549 breast; -14.8% (active) in the assay with MDA-MB-435 melanoma; -26.8% (active) in the assay on SW-620 colon; 21% in the assay with MCF7 breast; -79% (active) with HCT-116 colon. The growth is 120% with HCC-2998 colon and 78.7% in the assay with KM12 colon.
Regarding `COC(=O)[C@H](CCCCNC(=O)OCc1ccccc1)NC(=O)[C@@H](NC(=O)Nc1cc(C(F)(F)F)cc(C(F)(F)F)c1)C(C)C`, the growth in the assay with T-47D breast is -57.6% [100 µM] (active); in the assay with BT-549 breast, 47.1% [100 µM]; in the assay with MDA-MB-435 melanoma it was -86% [100 µM] (active); in the assay with SW-620 colon it was -14.6% [100 µM] (active); in the assay on MCF7 breast, -18.2% [100 µM] (active); with HCT-116 colon, -86.6% [100 µM] (active). Further, the results for the growth in the assay on HCC-2998 colon and in the assay on KM12 colon were -43.4% [100 µM] (active) and 7.99% [100 µM] (active), respectively.
`O=C(/C=C/c1cccc(Nc2ccnc3cc(Cl)ccc23)c1)c1ccc(Cl)cc1`: the growth in the assay on T-47D breast is 39.8%; in the assay on BT-549 breast, 54.3%; with MDA-MB-435 melanoma, 56.9%; in the assay with SW-620 colon it was 24.7%; in the assay on MCF7 breast, 27.6%; in the assay on HCT-116 colon it was 14.2%. Moreover, the growth in the assay with HCC-2998 colon was 71.4%; in the assay on KM12 colon, 62.6%.

These data come from PubChem BioAssay (NCI).
